Reference: PubChem BioAssay (Tox21)
Unmarked numbers belong to inactive results. Inconclusive results are not listed. Entries that show only a call come without a potency. The source made the active and inactive calls. Unless noted, calls follow the shape of the dose curve; as a rule, active = well fitted curve in the direction sought with a large enough effect in the repeat runs; inconclusive = weak or mixed curves; inactive = no such curve, though single readings can be large; an effect the other way counts as inactive or inconclusive.

Experiments:
[1] = molecular target: Progesterone receptor (Homo sapiens) (UniProt P06401); experiment: qHTS assay to identify small molecule agonists of the progesterone receptor (PR) signaling pathway (AID 1346784; calls by dose curve; also: nearly all actives have a fitted effect of over 30% in size; also: potency is read from the fitted curve at half-maximal effect)
Outline: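 Beta-lactamase reporter read-out: after 16 hr compound treatment at 37C and a further 2 hr at room temperature with LiveBLAzer B/G FRET substrate, fluorescence was measured in PR-UAS-bla HEK 293T cells grown in 2% charcoal-stripped serum.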

[2] = molecular target: Progesterone receptor (Homo sapiens) (UniProt P06401); experiment: qHTS assay to identify small molecule antagonists of the progesterone receptor (PR) signaling pathway (AID 1346795; active = well fitted inhibition curve with a large enough effect in the signal ratio in the repeat runs, not every such curve was filed as active; the % refers to the signal ratio)
Outline: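 Read-out is fluorescence from the LiveBLAzer B/G FRET substrate, cleaved by a UAS-controlled beta-lactamase in PR-UAS-bla HEK293T cells after 16 hr exposure to compound plus 1 nM promegestone (final), followed by 2 hr at room temperature.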

[3] = qHTS assay to identify small molecule antagonists of the TGF-beta/Smad signaling pathway - cell viability counter screen (AID 1346824); also: nearly all actives have a fitted effect of over 50% in size
Outline: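 SBE-bla HEK 293T cells, incubated overnight, then compound plus 0.25 ng/mL TGF-beta1 (stock added) for 5 hr at 37 C. Viability was read in the same wells by CellTiter-Glo luminescence after 30 min at room temperature.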

[4] = qHTS assay to identify small molecule agonists of the TGF-beta/Smad signaling pathway - cell viability counter screen (AID 1346829); also: top concentration of the series differs between compounds; nearly all actives have a fitted effect of over 45% in size
Outline: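 Luminescence from CellTiter-Glo, read after a 30 min room-temperature incubation, gives cell viability of SBE-bla HEK 293T cells treated 5 hr with compounds at 37 C.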

[5] = qHTS assay to identify small molecule agonists of the TGF-beta/Smad signaling pathway (AID 1346859; active = well fitted activation curve with a large enough effect in the signal ratio in the repeat runs, not every such curve was filed as active; the % refers to the signal ratio; also: series mostly up to about 77 µM)
Outline: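 SBE-bla HEK 293T, 4,000 cells/well, plated o/n; cpd in DMSO, 5 hr, 37 C/5% CO2; B/G FRET substrate 2 hr RT; ex 405, em 460/530 nm.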

[6] = molecular target: Thyrotropin-releasing hormone receptor (Homo sapiens) (UniProt P34981); experiment: qHTS assay to identify small molecule antagonists of the thyrotropin-releasing hormone receptor (TRHR) signaling pathway (AID 1346877; active = well fitted inhibition curve with a large enough effect in the repeat runs, not every such curve was filed as active; also: series mostly up to about 51 µM)
Outline: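 HEK293/TRHR cells, 18 h, 37 °C; Ca2+ dye 2 h; cpd 5 min RT; TRH 1 nM final; fluorescence read 3 min, 1 s intervals; 15 concs, triplicate.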

[7] = molecular target: Thyrotropin-releasing hormone receptor (Homo sapiens) (UniProt P34981); experiment: qHTS assay to identify small molecule agonists of the thyrotropin-releasing hormone receptor (TRHR) signaling pathway (AID 1346891; calls by dose curve; also: series mostly up to about 58 µM)
Outline: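 Intracellular calcium rise, read as fluorescence every second for 3 min, served as the agonist signal in dye-loaded HEK293 cells expressing TRHR; each compound ran at 15 concentrations in triplicate.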

[8] = Human pregnane X receptor (PXR) small molecule agonists, qHTS cell viability counter screen (AID 1346977); also: nearly all actives have a fitted effect of over 50% in size; also: potency is read from the fitted curve at half-maximal effect
Outline: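 PXR-Luc HepG2, 2,000 cells/well, 5% charcoal-stripped FBS; 5hr settle; cpd 24hr, 37C/5% CO2; CellTiter-Fluor at 23hr, read 1hr later (fluorescence).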

[9] = Caspase-3/7 induction in HepG2 cells by small molecules, qHTS assay (AID 1346978); also: nearly all actives have a fitted effect of over 15% in size
Outline: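 Wild-type HepG2 cells, 2,000/well, settled 5 hr at 37 C and 5% CO2, then compound-treated for 17 hr; caspase-3/7 activity read by luminescent Caspase-Glo 3/7 after 30 min at room temperature.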

[10] = Caspase-3/7 induction in CHO-K1 cells by small molecules, qHTS cell viability counter screen (AID 1346979); also: nearly all actives have a fitted effect of over 35% in size; also: potency is read from the fitted curve at half-maximal effect
Outline: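 Cells (CHO-K1, wild type) are plated at 1,500 per well and incubated 5hr. Test compounds in DMSO are then pinned in, followed by 16hr at 37C and 5% CO2. Viability is read by CellTiter-Fluor fluorescence after 1hr.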

[11] = Caspase-3/7 induction in HepG2 cells by small molecules, qHTS cell viability counter screen (AID 1346981); also: nearly all actives have a fitted effect of over 30% in size; also: potency is read from the fitted curve at half-maximal effect
Outline: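 Fluorescence read-out of live-cell protease activity (CellTiter-Fluor) after 1 hr with reagent. This was measured in the same wells as the caspase-3/7 luminescence, on HepG2 cells exposed to DMSO-dissolved compounds for 16 hr at 37 C.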

[12] = molecular target: Nuclear receptor subfamily 1 group I member 2 (Homo sapiens) (UniProt O75469); experiment: Human pregnane X receptor (PXR) small molecule agonists, qHTS assay (AID 1346982); also: nearly all actives have a fitted effect of over 35% in size; also: potency is read from the fitted curve at half-maximal effect
Outline: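 HepG2 PXR-Luc reporter line, 5% charcoal-stripped FBS; 5 hr pre-incubation, compound (DMSO) 24 hr at 37 C/5% CO2; ONE-Glo 30 min RT; luminescence read-out.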

[13] = molecular target: Acetylcholinesterase (Homo sapiens) (UniProt P22303); experiment: Acetylcholinesterase (AChE) small molecule antagonists: colormetric cell-based qHTS assay (AID 1347395; calls by dose curve; also: nearly all actives have a fitted effect of over 30% in size; also: potency is read from the fitted curve at half-maximal effect)
Outline: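 Colorimetric read-out: DTNB detects thiocholine released when cellular AChE in SH-SY5Y cells hydrolyses acetylthiocholine. Cells attached overnight, received compound for 30 min at 37 C, then substrate mix for 90 min at 37 C.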

[14] = molecular target: Acetylcholinesterase (Homo sapiens) (UniProt P22303); experiment: Acetylcholinesterase (AChE) small molecule antagonists: enzyme-based qHTS assay (AID 1347397; calls by dose curve; also: nearly all actives have a fitted effect of over 55% in size; also: potency is read from the fitted curve at half-maximal effect); settings: Potency: AChE enzyme activity inhibition
Outline: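 Colorimetric DTNB read-out of thiocholine released from acetylthiocholine by recombinant human AChE (50 mU/mL as dispensed). Compounds were preincubated 30 min at RT before substrate/DTNB addition, with a 10 min RT reaction.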

[15] = qHTS assay to identify small molecule antagonists of the progesterone receptor (PR) signaling pathway - cell viability counter screen (AID 1346798); also: nearly all actives have a fitted effect of over 50% in size; also: potency is read from the fitted curve at half-maximal effect
Outline: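 HEK293T PR-UAS-bla, 2% charcoal-stripped FBS; 4 hr pre-plate; cpd + R5020, 16 h 37C; LiveBLAzer read first; then CellTiter-Glo 30 min RT, luminescence.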

[16] = Caspase-3/7 induction in CHO-K1 cells by small molecules, qHTS assay (AID 1346980); also: nearly all actives have a fitted effect of over 15% in size
Outline: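 Wild-type CHO-K1 cells exposed to compounds for 17hr at 37 C, 5% CO2. Caspase-3/7 activity then measured by Caspase-Glo 3/7 luminescence after 30min at room temperature.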

[17] = molecular target: Nuclear receptor subfamily 1 group I member 2 (Rattus norvegicus) (UniProt Q9R1A7); experiment: Rat pregnane X receptor (rPXR) activation by small molecules, qHTS assay (AID 1346983); settings: rPXR luciferase reporter cells, One-Glo luminescence, 24 h; max activation: hits give high values; also: nearly all actives have a fitted effect of over 20% in size
Outline: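 Cell-based rPXR activation assay: rPXR cells, 2,000 per well, rested 5hr at 37 C, then exposed to compounds in DMSO for 24 hr at 37 C. Luciferase activity read by One-Glo luminescence after 30 min at room temperature.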

[18] = molecular target: Nuclear receptor subfamily 1 group I member 2 (Homo sapiens) (UniProt O75469); experiment: CYP3A4 induction through human pregnane X receptor (PXR) by small molecules, qHTS assay (AID 1346984); also: potency is read from the fitted curve at half-maximal effect; nearly all actives have a fitted effect of over 40% in size
Outline: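 HepG2-derived DPX-2 line carrying PXR plus a CYP3A4-promoter luciferase reporter; cells plated 5 hr, compound-exposed 24 hr at 37C. CYP3A4 activity probed with 3uM (final) Luciferin-IPA for 3hr, then luciferase read after One-Glo.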

[19] = molecular target: Nuclear receptor subfamily 1 group I member 2 (Homo sapiens) (UniProt O75469); experiment: Human pregnane X receptor (PXR) activation by small molecules, qHTS assay (AID 1346985); also: potency is read from the fitted curve at half-maximal effect; nearly all actives have a fitted effect of over 40% in size
Outline: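 DPX-2 cells (HepG2 co-transfected with a PXR response element and a CYP3A4-promoter luciferase construct) were seeded at 2,000 per well, rested 5 hr at 37C, then exposed to DMSO-dissolved compounds for 24 hr. Activation was read as luciferase luminescence.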

[20] = qHTS assay to identify small molecule agonists of the progesterone receptor (PR) signaling pathway - cell viability counter screen (AID 1346799; calls by dose curve; also: nearly all actives have a fitted effect of over 45% in size; also: potency is read from the fitted curve at half-maximal effect)
Outline: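 Luminescence from CellTiter-Glo, added after the beta-lactamase FRET read in the same wells, gave cytotoxicity in PR-UAS-bla HEK293T cells treated with compounds for 16 hr at 37C.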

Nuclear receptor subfamily 1 group I member 2 (Homo sapiens), sequence (O75469 whole entry, looked up): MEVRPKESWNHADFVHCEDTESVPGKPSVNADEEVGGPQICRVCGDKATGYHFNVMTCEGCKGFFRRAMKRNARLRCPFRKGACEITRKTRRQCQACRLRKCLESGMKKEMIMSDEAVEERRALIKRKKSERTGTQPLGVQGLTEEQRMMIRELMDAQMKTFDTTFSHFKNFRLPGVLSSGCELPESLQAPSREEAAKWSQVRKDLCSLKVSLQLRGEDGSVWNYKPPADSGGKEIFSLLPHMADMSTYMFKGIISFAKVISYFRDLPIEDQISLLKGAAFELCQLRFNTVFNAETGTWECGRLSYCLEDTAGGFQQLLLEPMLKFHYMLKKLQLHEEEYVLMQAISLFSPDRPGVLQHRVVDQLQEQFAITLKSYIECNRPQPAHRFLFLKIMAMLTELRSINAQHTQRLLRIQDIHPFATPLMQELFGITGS
Acetylcholinesterase (Homo sapiens), sequence (P22303 whole entry, looked up): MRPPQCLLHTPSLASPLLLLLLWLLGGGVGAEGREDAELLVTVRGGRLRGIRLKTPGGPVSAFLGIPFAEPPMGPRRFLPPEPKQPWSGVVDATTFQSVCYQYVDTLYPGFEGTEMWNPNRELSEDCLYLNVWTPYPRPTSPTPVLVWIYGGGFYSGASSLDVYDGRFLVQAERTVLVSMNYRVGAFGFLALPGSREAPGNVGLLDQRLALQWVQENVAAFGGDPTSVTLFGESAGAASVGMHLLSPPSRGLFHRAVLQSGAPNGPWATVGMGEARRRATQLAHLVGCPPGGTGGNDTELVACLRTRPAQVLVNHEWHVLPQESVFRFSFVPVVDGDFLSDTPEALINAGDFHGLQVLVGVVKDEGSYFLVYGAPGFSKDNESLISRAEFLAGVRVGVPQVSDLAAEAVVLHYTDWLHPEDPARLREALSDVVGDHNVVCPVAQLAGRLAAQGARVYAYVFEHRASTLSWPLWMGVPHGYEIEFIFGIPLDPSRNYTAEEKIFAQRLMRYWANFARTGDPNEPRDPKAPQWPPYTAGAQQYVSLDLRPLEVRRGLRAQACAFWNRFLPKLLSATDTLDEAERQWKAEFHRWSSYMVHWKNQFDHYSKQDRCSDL
Progesterone receptor (Homo sapiens), sequence (P06401 whole entry, looked up): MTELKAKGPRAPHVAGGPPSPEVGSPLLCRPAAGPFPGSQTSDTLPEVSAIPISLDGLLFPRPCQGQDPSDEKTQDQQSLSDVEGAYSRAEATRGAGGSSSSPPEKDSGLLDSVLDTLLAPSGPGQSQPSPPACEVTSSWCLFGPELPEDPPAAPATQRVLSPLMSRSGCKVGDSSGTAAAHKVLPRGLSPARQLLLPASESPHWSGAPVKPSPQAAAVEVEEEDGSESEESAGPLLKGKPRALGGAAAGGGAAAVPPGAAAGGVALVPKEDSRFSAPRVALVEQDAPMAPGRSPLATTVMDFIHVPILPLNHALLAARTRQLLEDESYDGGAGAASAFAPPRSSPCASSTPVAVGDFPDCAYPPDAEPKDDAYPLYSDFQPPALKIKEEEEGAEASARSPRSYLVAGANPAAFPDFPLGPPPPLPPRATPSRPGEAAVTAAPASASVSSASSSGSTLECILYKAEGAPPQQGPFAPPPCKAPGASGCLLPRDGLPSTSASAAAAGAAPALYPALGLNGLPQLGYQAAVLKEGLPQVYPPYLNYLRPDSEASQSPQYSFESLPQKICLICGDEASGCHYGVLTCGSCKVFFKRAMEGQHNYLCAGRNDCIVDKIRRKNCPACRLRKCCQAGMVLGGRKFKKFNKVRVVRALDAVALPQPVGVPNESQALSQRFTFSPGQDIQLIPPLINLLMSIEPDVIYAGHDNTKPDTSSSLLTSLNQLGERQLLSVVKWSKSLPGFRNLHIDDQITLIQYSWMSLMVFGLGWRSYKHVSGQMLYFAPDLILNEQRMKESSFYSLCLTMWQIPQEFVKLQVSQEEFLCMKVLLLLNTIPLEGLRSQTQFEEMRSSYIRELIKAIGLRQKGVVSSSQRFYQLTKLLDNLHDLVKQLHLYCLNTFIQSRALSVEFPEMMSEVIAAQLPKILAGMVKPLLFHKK
Thyrotropin-releasing hormone receptor (Homo sapiens), sequence (P34981 whole entry, looked up): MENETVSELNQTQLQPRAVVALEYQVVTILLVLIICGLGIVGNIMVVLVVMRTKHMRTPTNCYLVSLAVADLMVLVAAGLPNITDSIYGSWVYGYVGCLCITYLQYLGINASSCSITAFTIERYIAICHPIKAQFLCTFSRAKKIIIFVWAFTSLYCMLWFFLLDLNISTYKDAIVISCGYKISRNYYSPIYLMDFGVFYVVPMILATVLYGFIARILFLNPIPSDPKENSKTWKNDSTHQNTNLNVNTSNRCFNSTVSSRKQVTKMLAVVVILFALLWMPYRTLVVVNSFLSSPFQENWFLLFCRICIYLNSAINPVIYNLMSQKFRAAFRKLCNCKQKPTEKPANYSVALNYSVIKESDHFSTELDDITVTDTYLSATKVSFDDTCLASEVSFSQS
Nuclear receptor subfamily 1 group I member 2 (Rattus norvegicus), sequence (Q9R1A7 whole entry, looked up): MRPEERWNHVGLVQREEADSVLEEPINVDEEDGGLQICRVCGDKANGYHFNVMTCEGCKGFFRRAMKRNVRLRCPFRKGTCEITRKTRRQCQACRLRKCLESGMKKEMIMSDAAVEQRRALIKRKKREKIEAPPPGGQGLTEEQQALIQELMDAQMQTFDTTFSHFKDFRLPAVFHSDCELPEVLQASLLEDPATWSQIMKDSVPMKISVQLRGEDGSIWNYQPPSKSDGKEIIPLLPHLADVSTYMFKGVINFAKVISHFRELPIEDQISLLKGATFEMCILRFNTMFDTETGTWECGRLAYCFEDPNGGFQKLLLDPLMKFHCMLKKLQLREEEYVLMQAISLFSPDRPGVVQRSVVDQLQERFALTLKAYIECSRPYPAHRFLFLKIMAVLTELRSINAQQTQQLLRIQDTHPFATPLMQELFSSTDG

## c1ccc2nc(N3CCNCC3)ccc2c1
[1]
  Potency: inactive
[2]
  Potency: inactive
[3]
  Potency: inactive
[4]
  Potency: inactive
[5]
  outcome: inactive
[6]
  Potency: inactive
[7]
  Potency: inactive
[8]
  Potency: inactive
[9]
  Potency: inactive
[10]
  Potency: inactive
[11]
  Potency: inactive
[12]
  Potency: inactive
[13]
  Potency: inactive
[14]
  Potency: inactive

## CN1CCc2cc(Cl)c(O)cc2[C@H]2c3ccccc3CC[C@@H]21
[1]
  Potency: inactive
[15]
  Potency: inactive
[3]
  Potency: inactive
[4]
  Potency: inactive
[5]
  outcome: inactive
[9]
  Potency: inactive
[16]
  Potency: inactive
[12]
  Potency: inactive
[17]
  max activation: 0.833%
[18]
  Potency: 2.24 µM (active)
[19]
  Potency: 2.24 µM (active)

## C[C@@H]1CC2=CC(=O)CC[C@@H]2[C@H]2CC[C@@]3(C)[C@@H](CC[C@]3(C)O)[C@@H]21
[1]
  Potency: 0.0017 µM (active)
[2]
  Potency: inactive
[3]
  Potency: inactive
[4]
  Potency: inactive
[5]
  outcome: inactive
[8]
  Potency: inactive
[9]
  Potency: inactive
[16]
  Potency: inactive
[11]
  Potency: inactive
[12]
  Potency: inactive
[13]
  Potency: inactive
[14]
  Potency: inactive

## c1csc(-c2ccc(-c3cccs3)s2)c1
[1]
  Potency: inactive
[15]
  Potency: inactive
[20]
  Potency: inactive
[3]
  Potency: inactive
[4]
  Potency: inactive
[6]
  Potency: inactive
[7]
  Potency: inactive
[9]
  Potency: inactive
[10]
  Potency: inactive
[16]
  Potency: inactive
[11]
  Potency: inactive
[12]
  Potency: 19.3 µM (active)
[13]
  Potency: inactive
[14]
  Potency: inactive

## C=CCOC(=O)c1ccccc1N
[1]
  Potency: inactive
[15]
  Potency: inactive
[3]
  Potency: inactive
[4]
  Potency: inactive
[5]
  outcome: inactive
[8]
  Potency: inactive
[9]
  Potency: inactive
[10]
  Potency: inactive
[16]
  Potency: inactive
[11]
  Potency: inactive
[12]
  Potency: inactive
[13]
  Potency: inactive
[14]
  Potency: inactive

## Cc1cccc(Cc2cnc[nH]2)c1C
[1]
  Potency: inactive
[15]
  Potency: inactive
[20]
  Potency: inactive
[3]
  Potency: inactive
[4]
  Potency: inactive
[5]
  outcome: inactive
[8]
  Potency: inactive
[9]
  Potency: inactive
[10]
  Potency: inactive
[16]
  Potency: inactive
[11]
  Potency: inactive
[12]
  Potency: inactive
[13]
  Potency: inactive
[14]
  Potency: inactive

## CCNc1nc(NC(C)C(C)C)nc(SC)n1 (stereo not given)
[1]
  Potency: inactive
[15]
  Potency: inactive
[20]
  Potency: inactive
[3]
  Potency: inactive
[4]
  Potency: inactive
[5]
  outcome: inactive
[8]
  Potency: inactive
[9]
  Potency: inactive
[10]
  Potency: inactive
[16]
  Potency: inactive
[11]
  Potency: inactive
[12]
  Potency: 30.6 µM (active)
[13]
  Potency: inactive
[14]
  Potency: inactive

## CCN1CCC2(CC1)COc1cc3c(cc12)N(C(=O)c1ccc(-c2ccc(-c4nnc(C)o4)cc2C)cc1)CC3
[1]
  Potency: inactive
[15]
  Potency: 25.2 µM (active)
[20]
  Potency: 8.93 µM (active)
[6]
  Potency: inactive
[7]
  Potency: inactive
[8]
  Potency: 15.9 µM (active)
[10]
  Potency: 25.2 µM (active)
[11]
  Potency: 50.2 µM (active)
[12]
  Potency: 3.99 µM (active)
[13]
  Potency: 29.3 µM (active)
[14]
  Potency: 32.8 µM (active)

## CCOP(=O)(Sc1ccccc1)Sc1ccccc1
[1]
  Potency: inactive
[15]
  Potency: inactive
[20]
  Potency: inactive
[3]
  Potency: inactive
[4]
  Potency: inactive
[5]
  outcome: inactive
[9]
  Potency: inactive
[16]
  Potency: inactive
[11]
  Potency: inactive
[12]
  Potency: 34.4 µM (active)
[13]
  Potency: 3.99 µM (active)
[14]
  Potency: 17.8 µM (active)
